Inhibition data for nine molecules are collected here from ChEMBL document CHEMBL3433997, “St. Jude Leishmania screening dataset” (2016).

The target in this test is Glucose transporter (Leishmania mexicana) (UniProt O61059). Kind of test: ST_JUDE_LEISH: Cytotoxicity at 2uM final concentration against transgenic Leishmania Mexicana promastigotes LmGT2 that are glucose transport deficient and complemented with the L. Mexicana glucose transporter 2. Activity is measured by DNA content using SYBR green in vitro. The class given is functional.
For the molecule `C=C[C@]1(C)C[C@@H](OC(=O)NC(=O)CCCS(=O)(=O)c2nnc(C)s2)[C@]2(C)[C@H](C)CC[C@]3(CCC(=O)[C@H]32)[C@@H](C)[C@@H]1O`, the inhibition (usually the relative decrease from the control value, in per cent) amounted to 6.8%. Consider `S=C(NCCCCCN1CCC(c2c[nH]c3ccccc23)CC1)Nc1ccc(Cl)c(Cl)c1`, for which the inhibition stood at 2.15%. Under `CCCC(CNCc1cccc(OC(F)(F)C(F)F)c1)CNc1cc(=O)c2ccccc2[nH]1` (centres undefined) stands -4.05%.

With `OCCN1CCN(Cc2cccc(-c3ccc(-c4nc5cc(C(F)(F)F)ccc5[nH]4)s3)c2)CC1`, the inhibition was 0.82%.

For the molecule `CCN1CCN(c2cc(C)c3cc(NC(=O)c4cccc(Cl)c4)ccc3n2)CC1`, the inhibition was determined as 8.84%.

For the molecule `Cc1cc(NCCc2ccc(O)cc2)nc(NCC(c2ccccc2)c2ccccc2)n1`, the inhibition amounted to 5.19%. `CCCCCCCCCC(=O)NCC1CC(Br)=NO1` (centres undefined): the inhibition is -1.46%.

As to `COc1ccc(Nc2ncc(C#N)c(Nc3ccccc3C(N)=O)n2)cc1N1CCN(C)CC1`, the inhibition was 9.63%. Turning to `CC(=O)Nc1cccc(CNCc2ccc(-c3cnc(N4CCCC(C)(C)C4)nc3)cc2)c1`, the inhibition turned out to be 0.65%.
